Measurements: PMC7862700, “An all-to-all approach to the identification of sequence-specific readers for epigenetic DNA modifications on cytosine”

What was measured:
Experiment in all cases: DAPPL (digital affinity profiling via proximity ligation, sequencing); 10 mM Tris-HCl pH 7.5, 50 mM NaCl, 1 mM DTT, 4% glycerol, room temperature, 30 min; GST-TFs on glutathione beads, 16-mer random dsDNA library, 0.1% formaldehyde crosslink after washing; high values mean tight binding
FLI1 = target: T1, FLI1 (Homo sapiens, UniProt Q01543 1-452); details: protein: recombinant; tags: N-terminal GST; dsDNA, one strand shown
T1 sequence: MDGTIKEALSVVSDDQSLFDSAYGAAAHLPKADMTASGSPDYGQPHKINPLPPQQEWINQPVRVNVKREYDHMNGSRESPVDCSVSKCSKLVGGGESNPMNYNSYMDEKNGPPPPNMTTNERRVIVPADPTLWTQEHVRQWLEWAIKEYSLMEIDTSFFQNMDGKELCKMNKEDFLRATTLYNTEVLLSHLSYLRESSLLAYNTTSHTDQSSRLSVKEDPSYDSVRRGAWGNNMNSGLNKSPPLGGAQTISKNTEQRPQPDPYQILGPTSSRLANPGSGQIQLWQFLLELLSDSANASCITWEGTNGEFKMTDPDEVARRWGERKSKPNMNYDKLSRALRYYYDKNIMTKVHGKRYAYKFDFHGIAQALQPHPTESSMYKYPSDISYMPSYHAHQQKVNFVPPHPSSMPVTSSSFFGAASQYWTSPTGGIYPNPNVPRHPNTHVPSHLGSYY
Outline: (§1)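 The binding signal reported is, for every hexamer, its read frequency for a factor over its read frequency for the tag-only sample. Reads came from pools of yeast-expressed, GST-fused human transcription factors on glutathione beads, barcoded with DNA and mixed with that sample, which were incubated with 200 nmole of a random double-stranded 16-mer DNA library in Tris/NaCl/DTT/glycerol buffer at room temperature for 30 min. After washing, the pools were crosslinked with 0.1% formaldehyde, proximity-ligated with BsaI/T4 ligase for 1 h at 37 °C, PCR-amplified and sequenced on an Illumina NextSeq500.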

ELK1 = target: T2, ELK1 (Homo sapiens, UniProt P19419 1-428); details: protein: recombinant; tags: N-terminal GST; dsDNA, one strand shown
T2 sequence: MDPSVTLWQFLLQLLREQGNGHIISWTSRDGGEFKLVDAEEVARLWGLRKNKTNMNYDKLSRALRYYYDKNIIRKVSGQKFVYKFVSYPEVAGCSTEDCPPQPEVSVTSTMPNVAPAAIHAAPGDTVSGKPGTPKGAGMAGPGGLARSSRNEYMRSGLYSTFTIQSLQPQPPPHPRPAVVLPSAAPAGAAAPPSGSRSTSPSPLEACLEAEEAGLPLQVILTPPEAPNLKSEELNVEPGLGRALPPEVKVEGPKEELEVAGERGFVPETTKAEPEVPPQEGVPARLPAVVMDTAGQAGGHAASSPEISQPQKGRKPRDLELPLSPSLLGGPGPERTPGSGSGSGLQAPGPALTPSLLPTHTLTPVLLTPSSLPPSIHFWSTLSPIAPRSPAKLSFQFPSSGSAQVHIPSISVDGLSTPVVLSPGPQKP
Outline: as §1

GABPA = target: T3, GABPA (Homo sapiens, UniProt Q06546 1-454); details: protein: recombinant; tags: N-terminal GST; dsDNA, one strand shown
T3 sequence: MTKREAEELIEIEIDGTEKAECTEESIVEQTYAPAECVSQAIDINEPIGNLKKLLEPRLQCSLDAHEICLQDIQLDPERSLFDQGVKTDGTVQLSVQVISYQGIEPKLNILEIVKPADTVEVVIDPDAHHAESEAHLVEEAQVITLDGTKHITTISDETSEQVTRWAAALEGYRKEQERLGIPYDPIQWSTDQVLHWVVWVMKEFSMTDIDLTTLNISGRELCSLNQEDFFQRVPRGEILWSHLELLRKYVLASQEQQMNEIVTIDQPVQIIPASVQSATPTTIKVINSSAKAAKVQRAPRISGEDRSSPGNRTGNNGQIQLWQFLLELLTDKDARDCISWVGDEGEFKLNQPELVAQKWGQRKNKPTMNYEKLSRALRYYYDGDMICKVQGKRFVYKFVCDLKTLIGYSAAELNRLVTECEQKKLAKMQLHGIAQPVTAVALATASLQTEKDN
Outline: as §1

ERG = target: T4, ERG (Homo sapiens, UniProt P11308 1-479); details: protein: recombinant; tags: N-terminal GST; dsDNA, one strand shown
T4 sequence: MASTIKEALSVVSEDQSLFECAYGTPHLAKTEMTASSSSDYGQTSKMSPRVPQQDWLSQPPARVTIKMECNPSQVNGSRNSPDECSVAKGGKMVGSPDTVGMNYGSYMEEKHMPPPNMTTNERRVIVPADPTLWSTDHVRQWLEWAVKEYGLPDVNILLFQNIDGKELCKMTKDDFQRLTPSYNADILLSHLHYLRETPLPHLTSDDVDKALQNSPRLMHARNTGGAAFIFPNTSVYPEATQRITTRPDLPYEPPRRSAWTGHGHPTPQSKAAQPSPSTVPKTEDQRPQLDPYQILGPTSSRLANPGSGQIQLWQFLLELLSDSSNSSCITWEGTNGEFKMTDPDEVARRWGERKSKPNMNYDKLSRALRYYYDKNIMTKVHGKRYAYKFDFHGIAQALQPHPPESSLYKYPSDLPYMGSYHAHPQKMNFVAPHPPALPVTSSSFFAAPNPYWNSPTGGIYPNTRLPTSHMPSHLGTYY
Outline: as §1

ELF1 = ELF1 (Homo sapiens, UniProt P32519 1-619); details: protein: recombinant; tags: N-terminal GST; dsDNA, one strand shown
Outline: as §1

EHF = target: T5, EHF (Homo sapiens, UniProt Q9NZC4 1-300); details: protein: recombinant; tags: N-terminal GST; dsDNA, one strand shown
T5 sequence: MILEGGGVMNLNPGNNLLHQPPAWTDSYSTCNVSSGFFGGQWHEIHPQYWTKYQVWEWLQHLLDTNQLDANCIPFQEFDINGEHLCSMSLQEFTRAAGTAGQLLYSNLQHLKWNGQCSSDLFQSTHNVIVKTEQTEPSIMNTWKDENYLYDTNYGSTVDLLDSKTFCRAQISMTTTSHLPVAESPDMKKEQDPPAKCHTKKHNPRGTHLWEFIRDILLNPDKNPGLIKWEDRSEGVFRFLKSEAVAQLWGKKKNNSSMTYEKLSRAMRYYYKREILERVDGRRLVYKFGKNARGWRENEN
Outline: as §1

SPI1 = SPI1 (Homo sapiens, UniProt P17947 1-270); details: protein: recombinant; tags: N-terminal GST; dsDNA, one strand shown
Outline: as §1

SPIB = SPIB (Homo sapiens, UniProt Q01892 1-262); details: protein: recombinant; tags: N-terminal GST; dsDNA, one strand shown
Outline: as §1

ELK3 = target: T6, ELK3 (Homo sapiens, UniProt P41970 1-407); details: protein: recombinant; tags: N-terminal GST; dsDNA, one strand shown
T6 sequence: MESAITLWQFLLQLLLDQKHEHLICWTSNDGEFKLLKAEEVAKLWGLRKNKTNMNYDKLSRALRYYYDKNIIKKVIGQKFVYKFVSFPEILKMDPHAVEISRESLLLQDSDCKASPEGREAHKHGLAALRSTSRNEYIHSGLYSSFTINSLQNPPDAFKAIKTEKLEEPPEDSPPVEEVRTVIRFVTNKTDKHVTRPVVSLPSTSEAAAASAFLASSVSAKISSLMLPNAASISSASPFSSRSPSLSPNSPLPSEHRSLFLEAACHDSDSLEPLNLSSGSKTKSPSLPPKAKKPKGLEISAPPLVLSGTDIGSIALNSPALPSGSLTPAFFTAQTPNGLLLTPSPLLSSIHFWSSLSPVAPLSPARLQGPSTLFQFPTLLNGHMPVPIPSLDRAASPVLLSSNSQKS
Outline: as §1

FEV = target: T7, FEV (Homo sapiens, UniProt Q99581 1-238); details: protein: recombinant; tags: N-terminal GST; dsDNA, one strand shown
T7 sequence: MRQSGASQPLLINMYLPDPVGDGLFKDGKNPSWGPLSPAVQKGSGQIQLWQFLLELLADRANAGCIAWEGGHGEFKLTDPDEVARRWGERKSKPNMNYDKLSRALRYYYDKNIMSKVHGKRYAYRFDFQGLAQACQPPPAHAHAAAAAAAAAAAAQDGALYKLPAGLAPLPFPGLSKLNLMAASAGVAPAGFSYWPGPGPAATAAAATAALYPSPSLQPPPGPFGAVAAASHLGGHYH
Outline: as §1

ETV5 = ETV5 (Homo sapiens, UniProt P41161 1-510); details: protein: recombinant; tags: N-terminal GST; dsDNA, one strand shown
Outline: as §1

HSF1 = HSF1 (Homo sapiens, UniProt Q00613 1-529); details: protein: recombinant; tags: N-terminal GST; chain copies: 3; dsDNA, one strand shown
Outline: as §1

ELF4 = ELF4 (Homo sapiens, UniProt Q99607 1-663); details: protein: recombinant; tags: N-terminal GST; dsDNA, one strand shown
Outline: as §1

ELK4 = target: T8, ELK4 (Homo sapiens, UniProt P28324-2 1-405); details: protein: recombinant; tags: N-terminal GST; dsDNA, one strand shown
T8 sequence: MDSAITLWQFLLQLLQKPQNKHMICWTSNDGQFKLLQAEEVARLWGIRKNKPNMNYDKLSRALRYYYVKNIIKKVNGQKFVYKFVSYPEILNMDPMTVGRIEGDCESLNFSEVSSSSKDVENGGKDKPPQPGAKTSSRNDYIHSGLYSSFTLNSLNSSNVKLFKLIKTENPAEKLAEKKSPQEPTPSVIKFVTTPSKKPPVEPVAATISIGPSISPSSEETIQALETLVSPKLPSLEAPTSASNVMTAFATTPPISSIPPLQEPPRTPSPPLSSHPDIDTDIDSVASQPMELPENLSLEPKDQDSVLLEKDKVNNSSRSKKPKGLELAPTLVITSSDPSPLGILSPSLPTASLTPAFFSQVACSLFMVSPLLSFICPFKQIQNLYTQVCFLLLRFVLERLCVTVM
Outline: as §1

ETV2 = target: T9, ETV2 (Homo sapiens, UniProt O00321 1-342); details: protein: recombinant; tags: N-terminal GST; dsDNA, one strand shown
T9 sequence: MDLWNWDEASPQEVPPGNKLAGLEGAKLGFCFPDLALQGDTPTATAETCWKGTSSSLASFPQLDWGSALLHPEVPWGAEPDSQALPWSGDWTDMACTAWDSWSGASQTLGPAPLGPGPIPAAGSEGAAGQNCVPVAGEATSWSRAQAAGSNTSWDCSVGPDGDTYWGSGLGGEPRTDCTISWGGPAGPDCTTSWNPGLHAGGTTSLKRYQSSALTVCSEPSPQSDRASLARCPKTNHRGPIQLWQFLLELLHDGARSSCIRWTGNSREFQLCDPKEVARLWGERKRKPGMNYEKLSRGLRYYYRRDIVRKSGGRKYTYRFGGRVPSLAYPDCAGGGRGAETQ
Outline: as §1

ELF3 = target: T10, ELF3 (Homo sapiens, UniProt P78545 1-371); details: protein: recombinant; tags: N-terminal GST; dsDNA, one strand shown
T10 sequence: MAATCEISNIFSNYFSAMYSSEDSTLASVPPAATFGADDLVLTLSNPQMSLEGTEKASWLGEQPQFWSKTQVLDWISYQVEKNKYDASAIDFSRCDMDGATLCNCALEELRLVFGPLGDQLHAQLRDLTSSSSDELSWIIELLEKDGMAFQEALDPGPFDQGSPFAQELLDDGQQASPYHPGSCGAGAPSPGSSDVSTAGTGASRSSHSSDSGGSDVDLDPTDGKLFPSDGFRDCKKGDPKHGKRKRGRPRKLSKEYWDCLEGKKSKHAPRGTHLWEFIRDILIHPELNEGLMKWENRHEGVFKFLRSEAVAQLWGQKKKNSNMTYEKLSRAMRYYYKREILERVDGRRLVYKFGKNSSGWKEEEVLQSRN
Outline: as §1

CRX = CRX (Homo sapiens, UniProt O43186 1-299); details: protein: recombinant; tags: N-terminal GST; dsDNA, one strand shown
Outline: as §1

ETV1 = ETV1 (Homo sapiens, UniProt P50549 1-477); details: protein: recombinant; tags: N-terminal GST; dsDNA, one strand shown
Outline: as §1

Sequence of ELF4 (Q99607 whole entry): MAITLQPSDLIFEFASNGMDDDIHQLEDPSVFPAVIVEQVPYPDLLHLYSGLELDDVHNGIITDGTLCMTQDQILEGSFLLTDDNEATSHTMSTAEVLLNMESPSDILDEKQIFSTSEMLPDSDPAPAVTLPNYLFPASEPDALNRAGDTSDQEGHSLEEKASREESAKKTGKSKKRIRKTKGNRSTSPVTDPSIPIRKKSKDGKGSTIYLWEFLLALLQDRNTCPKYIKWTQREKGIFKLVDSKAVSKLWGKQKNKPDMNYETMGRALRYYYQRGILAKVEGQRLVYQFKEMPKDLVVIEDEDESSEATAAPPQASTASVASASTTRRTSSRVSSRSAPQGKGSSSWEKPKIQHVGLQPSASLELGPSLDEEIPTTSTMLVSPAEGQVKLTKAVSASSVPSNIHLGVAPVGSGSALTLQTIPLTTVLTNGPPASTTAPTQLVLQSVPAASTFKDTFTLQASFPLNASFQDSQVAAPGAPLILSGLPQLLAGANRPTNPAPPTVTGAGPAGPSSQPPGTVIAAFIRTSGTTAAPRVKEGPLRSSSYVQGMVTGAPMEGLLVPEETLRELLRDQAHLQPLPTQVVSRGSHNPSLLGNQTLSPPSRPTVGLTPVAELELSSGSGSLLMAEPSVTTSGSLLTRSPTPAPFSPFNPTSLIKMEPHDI
Sequence of ETV5 (P41161 whole entry): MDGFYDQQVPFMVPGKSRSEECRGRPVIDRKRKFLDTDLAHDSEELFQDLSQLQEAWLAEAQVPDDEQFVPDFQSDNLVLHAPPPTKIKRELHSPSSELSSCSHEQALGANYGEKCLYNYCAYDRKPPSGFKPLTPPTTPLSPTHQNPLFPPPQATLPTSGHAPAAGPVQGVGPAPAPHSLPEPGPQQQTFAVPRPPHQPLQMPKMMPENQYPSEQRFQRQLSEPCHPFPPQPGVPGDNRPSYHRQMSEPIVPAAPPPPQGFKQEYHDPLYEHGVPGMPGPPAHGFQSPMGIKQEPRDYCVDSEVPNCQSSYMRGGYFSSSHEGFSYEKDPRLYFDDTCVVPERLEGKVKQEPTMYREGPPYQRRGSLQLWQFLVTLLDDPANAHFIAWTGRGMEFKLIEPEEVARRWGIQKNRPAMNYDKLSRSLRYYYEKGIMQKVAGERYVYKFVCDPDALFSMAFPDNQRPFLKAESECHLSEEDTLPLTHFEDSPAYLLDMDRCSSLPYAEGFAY
Sequence of SPIB (Q01892 whole entry): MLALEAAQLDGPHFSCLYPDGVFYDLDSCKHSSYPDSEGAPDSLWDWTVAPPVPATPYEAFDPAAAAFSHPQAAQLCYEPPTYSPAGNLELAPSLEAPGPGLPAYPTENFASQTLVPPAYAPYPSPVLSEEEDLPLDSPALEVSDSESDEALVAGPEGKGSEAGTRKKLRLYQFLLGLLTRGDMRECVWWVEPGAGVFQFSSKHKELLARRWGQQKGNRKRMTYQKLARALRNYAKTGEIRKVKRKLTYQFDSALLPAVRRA
Sequence of ELF1 (P32519 whole entry): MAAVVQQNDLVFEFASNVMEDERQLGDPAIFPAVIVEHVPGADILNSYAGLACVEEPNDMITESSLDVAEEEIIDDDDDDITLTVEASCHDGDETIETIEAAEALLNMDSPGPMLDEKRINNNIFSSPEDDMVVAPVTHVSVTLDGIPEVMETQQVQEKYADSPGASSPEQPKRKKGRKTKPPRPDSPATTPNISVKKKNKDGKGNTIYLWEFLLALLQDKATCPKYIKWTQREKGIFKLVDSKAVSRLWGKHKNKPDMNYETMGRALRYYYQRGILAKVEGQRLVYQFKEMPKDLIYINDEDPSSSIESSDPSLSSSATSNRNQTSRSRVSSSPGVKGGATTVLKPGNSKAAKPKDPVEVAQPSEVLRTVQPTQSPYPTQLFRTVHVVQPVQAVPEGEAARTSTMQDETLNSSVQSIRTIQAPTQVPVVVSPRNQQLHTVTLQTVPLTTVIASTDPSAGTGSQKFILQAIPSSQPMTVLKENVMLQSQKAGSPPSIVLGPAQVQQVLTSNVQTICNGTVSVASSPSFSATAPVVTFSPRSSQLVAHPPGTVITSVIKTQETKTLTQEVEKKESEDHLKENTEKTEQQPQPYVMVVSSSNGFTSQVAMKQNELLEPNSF
Sequence of ETV1 (P50549 whole entry): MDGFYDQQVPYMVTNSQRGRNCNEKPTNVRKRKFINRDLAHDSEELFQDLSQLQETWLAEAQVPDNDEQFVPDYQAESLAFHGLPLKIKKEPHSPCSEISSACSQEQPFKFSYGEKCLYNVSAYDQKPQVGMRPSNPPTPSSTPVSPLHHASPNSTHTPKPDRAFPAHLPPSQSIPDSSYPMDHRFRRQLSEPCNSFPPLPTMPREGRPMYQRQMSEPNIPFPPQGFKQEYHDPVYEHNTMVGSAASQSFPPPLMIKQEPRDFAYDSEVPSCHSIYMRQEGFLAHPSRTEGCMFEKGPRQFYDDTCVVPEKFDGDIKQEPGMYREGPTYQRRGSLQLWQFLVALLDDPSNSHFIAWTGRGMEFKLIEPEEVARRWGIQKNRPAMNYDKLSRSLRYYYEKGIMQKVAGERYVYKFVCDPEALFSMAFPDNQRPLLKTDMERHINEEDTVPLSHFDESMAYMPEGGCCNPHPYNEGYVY
Sequence of CRX (O43186 whole entry): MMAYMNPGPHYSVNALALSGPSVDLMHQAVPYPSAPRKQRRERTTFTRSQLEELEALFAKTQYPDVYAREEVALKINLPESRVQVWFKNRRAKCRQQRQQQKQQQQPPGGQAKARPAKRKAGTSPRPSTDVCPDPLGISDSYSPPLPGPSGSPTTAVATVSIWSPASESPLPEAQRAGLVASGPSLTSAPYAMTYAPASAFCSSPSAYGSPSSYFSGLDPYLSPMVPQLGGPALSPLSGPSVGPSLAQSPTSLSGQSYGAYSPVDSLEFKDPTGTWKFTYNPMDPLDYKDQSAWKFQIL
Sequence of HSF1 (Q00613 whole entry): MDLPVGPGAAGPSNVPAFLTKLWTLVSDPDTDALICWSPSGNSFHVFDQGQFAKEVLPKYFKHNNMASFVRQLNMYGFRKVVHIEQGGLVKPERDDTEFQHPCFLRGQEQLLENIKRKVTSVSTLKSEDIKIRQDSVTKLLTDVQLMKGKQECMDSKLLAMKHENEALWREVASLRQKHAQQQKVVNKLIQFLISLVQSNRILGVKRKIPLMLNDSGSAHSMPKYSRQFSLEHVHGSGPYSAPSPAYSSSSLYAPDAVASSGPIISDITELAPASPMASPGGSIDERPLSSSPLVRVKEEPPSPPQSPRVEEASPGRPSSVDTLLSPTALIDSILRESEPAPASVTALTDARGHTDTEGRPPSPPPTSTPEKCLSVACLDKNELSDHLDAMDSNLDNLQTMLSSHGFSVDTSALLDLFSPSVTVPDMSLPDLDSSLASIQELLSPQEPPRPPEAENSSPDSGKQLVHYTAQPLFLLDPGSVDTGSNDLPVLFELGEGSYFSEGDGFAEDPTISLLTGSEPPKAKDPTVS

## AACCAT
FLI1
  binding signal: 1.14 fold enrichment (6-mer frequency, TF over GST control)
ELK1
  binding signal: 1.17 fold enrichment (6-mer frequency, TF over GST control)
GABPA
  binding signal: 1.16 fold enrichment (6-mer frequency, TF over GST control)
ERG
  binding signal: 1.2 fold enrichment (6-mer frequency, TF over GST control)
ELF1
  binding signal: 1.18 fold enrichment (6-mer frequency, TF over GST control)
EHF
  binding signal: 1.22 fold enrichment (6-mer frequency, TF over GST control)
SPI1
  binding signal: 1.12 fold enrichment (6-mer frequency, TF over GST control)
SPIB
  binding signal: 1.12 fold enrichment (6-mer frequency, TF over GST control)
ELK3
  binding signal: 1.28 fold enrichment (6-mer frequency, TF over GST control)
FEV
  binding signal: 1.15 fold enrichment (6-mer frequency, TF over GST control)
ETV5
  binding signal: 1.15 fold enrichment (6-mer frequency, TF over GST control)
HSF1
  binding signal: 1.15 fold enrichment (6-mer frequency, TF over GST control)
ELF4
  binding signal: 1.15 fold enrichment (6-mer frequency, TF over GST control)
ELK4
  binding signal: 1.21 fold enrichment (6-mer frequency, TF over GST control)
ETV2
  binding signal: 1.2 fold enrichment (6-mer frequency, TF over GST control)
ELF3
  binding signal: 1.1 fold enrichment (6-mer frequency, TF over GST control)
CRX
  binding signal: 1.05 fold enrichment (6-mer frequency, TF over GST control)
ETV1
  binding signal: 1.06 fold enrichment (6-mer frequency, TF over GST control)
